The campaign covered roughly 96,000 compounds. About 20,000 (21%) were called active. The list is a sample of the results. Unmarked numbers belong to inactive results.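 The calls were made as follows: active = CYP2C19 inhibition above a set limit at 5 µM in the primary screen (cut at about 50% in these data); inactive = the rest.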
Molecular target: Cytochrome P450 2C19 (Homo sapiens) (UniProt P33261)
Test: blockers of cytochrome P450 2C19 activity – biochemical, luminescence, ADME assay, primary screen (AID 778);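 also: plate controls were negative control wells for no effect and 2.5 mM tranylcypromine positive control for full effect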
Conditions: CYP2C19 Supersomes, luciferin-H EGE luminescence, 30 min; at 5 µM; hits give high values

Chain of Cytochrome P450 2C19 (Homo sapiens) (P33261 whole entry, looked up): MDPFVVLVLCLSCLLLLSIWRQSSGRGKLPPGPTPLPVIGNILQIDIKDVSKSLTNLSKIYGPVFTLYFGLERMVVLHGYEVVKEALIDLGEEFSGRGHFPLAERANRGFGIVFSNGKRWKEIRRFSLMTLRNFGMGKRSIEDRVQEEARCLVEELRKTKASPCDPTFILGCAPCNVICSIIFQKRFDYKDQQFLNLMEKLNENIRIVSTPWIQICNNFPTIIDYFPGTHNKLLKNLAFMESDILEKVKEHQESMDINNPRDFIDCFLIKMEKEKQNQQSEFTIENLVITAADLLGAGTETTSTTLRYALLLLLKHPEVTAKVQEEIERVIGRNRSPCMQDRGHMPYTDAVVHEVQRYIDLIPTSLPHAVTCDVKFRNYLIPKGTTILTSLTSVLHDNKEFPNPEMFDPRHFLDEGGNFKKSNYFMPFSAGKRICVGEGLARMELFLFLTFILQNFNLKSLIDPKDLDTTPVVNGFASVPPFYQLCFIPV

Structure (SMILES)	inhibition
CC(=NCc1ccc2c(c1)OCO2)c1c(O)[nH]c(=O)[nH]c1=O	-13.9%
CCCCn1c(O)c(C(CC)=NCc2ccco2)c(=O)[nH]c1=O	29.9%
Cc1nc2ccccn2c1P(=S)(N1CCCCC1)N1CCCCC1	17.2%
O=C(c1cc(-c2ccncc2)nc2ccccc12)N1CCC2(CC1)OCCO2	35.1%
CCOP(=S)(OCC)SCOC(=O)NCC(=O)OC	95.6% (active)
O=C(c1cc(S(=O)(=O)N2CCOCC2)ccc1F)N1CCC2(CC1)OCCO2	-8%
Fc1cccc(F)c1CN1CCN(Cc2c(F)cccc2F)CC1	94.4% (active)
CCOC(=O)c1c(N)n(CCN2CCOCC2)c2nc3ccccc3nc12	13.3%
C=Cn1ccnc1P(=S)(c1cc(N(CC)CC)ns1)c1nccn1C=C	18.8%
N#Cc1ccc(Cn2cc(C(=O)c3ccco3)c3ccccc32)cc1	9.2%
CCC(=NCCc1ccccc1)c1c(O)n(C2CCCCC2)c(=O)[nH]c1=O	11.8%
CC1(C)C(c2ccccc2)=NC(c2cccnc2)=[N+]1[O-]	16.4%
CN1CCN(Cc2ccc(OC(F)(F)F)cc2)CC1	20.2%
COc1ccc(C2NCc3ccc4c(c3-n3cccc32)OCO4)cc1OC (stereo not given)	77.5% (active)
Cn1c(C(=O)N2CCC(C(=O)N3CCC4(CC3)OCCO4)CC2)cc2sccc21	7.5%
Cc1ccc(P(=S)(c2ccc(C)o2)N2CCOCC2)o1	36.5%
CCOC(=O)C(O)(c1ccc(NC(=O)c2ccco2)c(OC)c1)C(F)(F)F (stereo not given)	25.1%
CC(C)c1ccc(O)c(CN2CCN(c3ccccc3)CC2)c1	19.8%
COc1ccc(-c2nc(CS(=O)CC(=O)N3CCC4(CC3)OCCO4)c(C)o2)cc1 (stereo not given)	13.3%
CC[N+](CC)(CC)CCCCCCCCCC[N+](CC)(CC)CC	14.9%
CC(=O)N(C1=NCCCS1)c1ccccc1F	7.3%
O=c1c2ccccc2nc(-c2ccco2)n1-c1ccc(Br)cn1	-3.5%
O=C1NC(=O)C(C/C=C/c2ccccc2)C(=O)N1	5%
COc1ccc(CN2CCN(c3ccccc3F)CC2)c(OC)c1	86.7% (active)
CCc1cccc2c(C#N)cn(CC(=O)N3CCOCC3)c12	6.7%

Structure (SMILES)	inhibition
c1ccc(C2NCc3ccccc3-n3cccc32)cc1 (stereo not given)	33%
CCCC(C)n1[nH]c(=O)c2c1NC(=O)CSC2c1ccc(OC)c(OC)c1 (stereo not given)	7.2%
Cc1cc(C)cc(NC(=S)NC2CC3CCCC(C2)N3Cc2cccs2)c1 (stereo not given)	22.1%
COc1ccccc1CN1CCN(C(=O)Cc2ccccc2)CC1	68.1% (active)
Nc1ccc(C(=O)N/N=C2/CN3CCC2CC3)cc1	15.9%
O=C(CSC1c2ccccc2-c2ccccc21)N/N=C/c1ccccc1	25.3%
CC(C)c1ccc(OCC(=O)N2CCN(C)CC2)c(Br)c1	76% (active)
Cc1cccc(-n2c(C)nc3cc(C(=O)N4CCC5(CC4)OCCO5)ccc32)c1	6.6%
COC(=O)C(O)(c1ccc(NC(=O)c2ccco2)c(OC)c1)C(F)(F)F (stereo not given)	39%
COc1ccccc1N=C1SCCCN1C	-31.2%
CCC(=NCc1ccco1)c1c(O)n(Cc2ccccc2)c(=O)[nH]c1=O	49.6%
CC1=C(C(=O)Nc2ccccc2)SCCO1	-3.1%
O=c1c2ccccc2nc(-c2ccc(Cl)cc2Cl)n1-c1ccncc1	76.4% (active)
O=C(C1CC(=O)N(C2CCCC2)C1)N1CCC2(CC1)OCCO2 (stereo not given)	10.5%
O=C(CCN1CCCCC1)NCC(=O)Nc1ccc(Br)cc1C(=O)c1ccccc1	-17.3%
O=C(O)C1CSC(c2cccnc2)N1 (stereo not given)	-10.8%
Cc1ccc(Cn2nnnc2CN2CCC(n3nnc4ccccc43)CC2)cc1	87.4% (active)
Cn1c(O)c(C=Nc2ccc3c(c2)CCC3)c(=O)n(C)c1=O	31.3%
Cc1ccc(C)c(NC2=NCCCS2)c1	7.4%
COc1ccc(CCn2c(O)c(C=NC3CC3)c(=O)[nH]c2=O)cc1OC	94.9% (active)
CN1CCN(Cc2ccccc2C(F)(F)F)CC1	7.9%
CC(=O)c1c(O)n(C2CCCCCC2)c(=O)[nH]c1=O	27%
CC(=NCC1CCCO1)c1c(O)n(-c2ccccc2)c(=O)[nH]c1=O (stereo not given)	22.9%
CCOC(=O)c1c(C)c(C(=O)N2CCC3(CC2)OCCO3)c(C)n1CC	49.7%
CCOC(=O)C1SC2(C(F)(F)C(F)F)CC1(O)c1c(c(OC)c3occc3c1OC)O2 (stereo not given)	92.1% (active)

From PubChem BioAssay AID778 (Sanford-Burnham Center for Chemical Genomics, 2007)
